# Test results from PubChem BioAssay AID1986 (Sanford-Burnham Center for Chemical Genomics, 2009).
# About 890 (0.31%) of roughly 290,000 compounds were called active. No stated cut-off is given here; in the data, active means inhibition mostly above about 52% (no sharp cut-off); inactive means mostly below about 76%. The list comes from a sample in which actives are over-represented; it also holds similar structures and randomly drawn compounds.
# Assay: cell-free HIV fusion peptide-binding blockers – biochemical, uHTS, fluorescence dequenching, primary screen (AID 1986)
# Details: 30 min, stronger effect = higher value
# [1] = measured here: repeat confirmation average inhibition, at 18.6 µM
SMILES,inhibition (at 20 µM),inhibition [1] [%]
Cc1ccc(C)c(N2CCN(C(=O)CCCn3c(=S)[nH]c4cc5c(cc4c3=O)OCO5)CC2)c1,-4.3% (inactive),–
Cc1ccc(S(=O)(=O)/N=C2/NC(=O)/C(=C/c3ccccc3)S2)cc1,59.7% (inactive),46.5
Cc1ccccc1C(=O)Nc1ccc2c(C#N)c3nc4ccccc4nc3n2c1,92.7% (active),–
NC(=S)N/N=C/c1cccc(O)c1O,3.4% (inactive),–
CCc1ccc(/C=C/c2c[nH]c3ccccc23)[n+](CC)c1,2.5% (inactive),–
N#C/C(=C\c1ccco1)C(=O)Nc1cccc2ncccc12,1.5% (inactive),–
N#C/C(=C/c1ccc(-c2cc(C(=O)O)cc(C(=O)O)c2)o1)c1nc2ccccc2s1,92.9% (active),–
COc1cccc(C=N[C@@H](CO)[C@@H](O)c2ccc([N+](=O)[O-])cc2)c1O,-1% (inactive),–
COc1cc(/C=C2\C(=O)ON=C2c2ccccc2)cc(Cl)c1O,45.2% (inactive),–
O=C(/C=C/c1ccc([N+](=O)[O-])cc1)Nc1cccc(C(=O)Nc2ccccc2C(=O)O)c1,54.1% (active),–
Cn1cccc1/C=C1\SC(=S)N(NC(=O)c2ccccc2O)C1=O,66.2% (inactive),25.2
COc1cc2c(cc1NC(=O)CSc1ccc(C)cc1)oc1ccccc12,0.2% (inactive),–
Cc1cc(C)n(C(=O)c2ccc(Cl)c(F)c2F)n1,-0.2% (inactive),–
O=C(Nc1sc2c(c1C(=O)O)CCCC2)C(=O)N1CCOCC1,2.6% (inactive),–
O=C(CC1Sc2ccccc2NC1=O)NCc1cccc(Cl)c1 (configuration not stated),1% (inactive),–
O=C(O)CC(C(=O)O)N1C(=O)/C(=C/C=C/c2ccco2)SC1=S (configuration not stated),65.6% (inactive),23.1
O=C(CCCN1C(=O)/C(=C/c2ccccc2)SC1=S)Nc1ccc(C(=O)O)c(O)c1,60.7% (inactive),40.5
CCOC(=O)CCSc1nc(C(C)(C)C)cc(C(F)(F)F)c1C#N,-0.1% (inactive),–
CCCCOC(=O)c1ccc(N=Nc2c(C)c(C#N)c(O)[nH]c2=O)cc1,77.6% (active),93.8
O=C(OCCN1C(=O)c2cccc3c(N4CCOCC4)ccc(c23)C1=O)c1cc(Cl)cc(Cl)c1,88.8% (active),–
Cc1ccc2c(nc3s/c(=C\c4ccc(-c5ccccc5C(=O)O)o4)c(=O)n32)c1C,88% (active),121
CCN(CC)c1ccc(/C=N/n2c(C)nc3ccccc3c2=O)cc1,-0.4% (inactive),–
Cn1c(=O)c2[nH]c(Nc3ccccc3)nc2n(C)c1=O,-0.7% (inactive),–

SMILES,inhibition (at 20 µM),inhibition [1] [%]
N#C/C(=C/c1ccc(N2CCOCC2)o1)C(=O)NC1CCCCC1,80.5% (active),–
Cc1onc(-c2ccccc2)c1-c1csc(N/N=C/c2ccccc2)n1,-1.5% (inactive),–
O=C(O)c1cccc(Cn2c(Cl)c(/C=N/NC(=O)c3ccccc3O)sc2=O)c1,28.1% (inactive),–
COc1ccc(N=Cc2cc(Cc3ccccc3Cl)cc([N+](=O)[O-])c2O)cc1OC,69.3% (inactive),19.7
O=C(OCc1c(Cl)cccc1Cl)c1cccnc1,-1.3% (inactive),–
O=C(N=c1ccn(-c2nc3ccccc3nc2NS(=O)(=O)c2ccccc2)cc1)c1ccccc1Cl,24.6% (inactive),–
Cc1ccc(NC2=NCC(=O)N2c2ccc3c(c2)OCCO3)c(C)c1,0.4% (inactive),–
COc1ccc(C(=O)/C(C#N)=N/Nc2cccc([N+](=O)[O-])c2)cc1,20.6% (inactive),–
CCN(CC)S(=O)(=O)c1ccc(C(=O)OCCN2C(=O)c3cccc4c(N5CCOCC5)ccc(c34)C2=O)cc1,150% (inactive),–
CNC(=O)c1ccc(-c2cc(C(F)(F)F)nn2C)s1,-1.4% (inactive),–
CCOC(=O)NC(=O)CSc1nc(C)cc(C(F)(F)F)c1C#N,4.9% (inactive),–
Cc1cc(C)c2nc(-c3cccnc3)cc(C(=O)Nc3ccc(S(=O)(=O)Nc4onc(C)c4C)cc3)c2c1,57% (active),–
COC(=O)c1ccc2c(c1)C(C)(C)C(/C=C/c1ccc(O)cc1)=[N+]2C,111% (active),–
O=C(O)CN1C(=O)/C(=C/c2ccc(N3CCCCC3)o2)SC1=S,7.4% (inactive),–
O=C(Nc1ccccc1)c1ccccc1NS(=O)(=O)c1ccc(Cl)s1,28.5% (inactive),–
CC(C)(C)OC(=O)CN1C(=O)S/C(=C\c2ccc(-c3cccc(C(=O)O)c3)o2)C1=O,51.8% (inactive),40.6
CCc1nnc(SCC(=O)N2CCCC(N3CCN(c4ccccc4C)CC3)C2)o1 (configuration not stated),-0.2% (inactive),–
CCOC(=O)C(C)c1nc2ccccc2[nH]c1=O (configuration not stated),-0.4% (inactive),–
COc1ccc(S(=O)(=O)/N=C2/NC(=O)/C(=C/c3ccco3)S2)cc1,70.3% (inactive),9.9
COc1cccc(/C=C2\SC(=S)N(C(Cc3ccccc3)C(=O)O)C2=O)c1 (configuration not stated),30.7% (inactive),–
COc1cc(/C=C(/C#N)c2nc(-c3cc4ccccc4oc3=O)cs2)cc([N+](=O)[O-])c1O,66.8% (active),–
CCOc1ccc2nc(NC(=O)C34CC5CC(CC(NC(C)=O)(C5)C3)C4)sc2c1,-1.2% (inactive),–
CN1CC2([N+](=O)[O-])CC=C(OCCO)C([N+](=O)[O-])(C1)C2 (configuration not stated),0.4% (inactive),–

SMILES,inhibition (at 20 µM),inhibition [1] [%]
CCN(CC)c1ccc(/C=C2\SC(=O)N(C(C)C)C2=O)o1,56.4% (active),–
Cc1ccc(CNCc2ccc3c(c2)OCO3)c(C)c1,-1.9% (inactive),–
CC(CCC(=O)O)C1CC[C@H]2C3CCC4CC(=O)CCC4(C)[C@H]3CC(=O)C12C (some centres not stated),-1.2% (inactive),–
COC(=O)c1ccc2c(c1)C(C)(C)C(/C=C/c1ccccc1O)=[N+]2C,143% (inactive),–
O=C1NC(=S)S/C1=C\c1cc2ccccc2nc1N1CCCCC1,63.6% (inactive),28.2
Cc1ccn2c(Nc3ccccc3)c(-c3ccccn3)nc2c1,-2.6% (inactive),–
CCCCN(CCCC)C(=O)c1cc2ccccc2c(=O)o1,-1.7% (inactive),–
COc1ccccc1C(=O)NNC(=O)c1cccc(C)c1,0.2% (inactive),–
N/C(Cc1cccc2ccccc12)=N\OC(=O)COc1ccccc1,2.3% (inactive),–
CC(C)C1Nc2ccc(C(=O)O)cc2C2C=CCC21 (configuration not stated),50.1% (active),–
O=C1/C(=C\c2ccc(Br)o2)Cc2ccccc21,21.7% (inactive),–
COc1ccc(OC)c(-c2c3cc(O)c(=O)cc-3oc3cc(O)c(O)cc23)c1,122% (active),–
Cc1cc(C)c(NC(=O)CCCSc2nnc(N)s2)c(C)c1,-0.5% (inactive),–
CC(=O)Nc1ccc(/C=N/Nc2ccc(C(=O)c3c(C)cc4ccccn34)cc2[N+](=O)[O-])cc1,-5.5% (inactive),–
Cc1c(NC(=O)c2ccc(Cl)s2)c(=O)n(-c2ccccc2)n1C,0.5% (inactive),–
O=C(O)CCCN1C(=O)/C(=C/C=C/c2ccco2)SC1=S,55.6% (inactive),27.4
CCC12CN3CCN(CC(C3)/C1=N\NC(=O)c1ccc(F)cc1)C2,0.1% (inactive),–
Cn1nc(CC(=O)Nc2cccnc2N2CCOCC2)c2ccccc2c1=O,0.1% (inactive),–
COc1ccccc1-c1nc(S(=O)(=O)c2ccc(Cl)cc2)c(N(C)C)o1,0.1% (inactive),–
O=C(NC(c1ccccc1)c1cc(Cl)c2cccnc2c1O)c1cccnc1 (configuration not stated),0.8% (inactive),–
Cc1ccc(/C=C2\SC(=S)N(/N=C/c3cc([N+](=O)[O-])ccc3O)C2=O)o1,82.2% (active),–
CCCOC(=O)C1C2C=CC3(CN(c4cccc(Cl)c4)C(=O)C13)O2 (configuration not stated),0.8% (inactive),–
COC(=O)COc1ccc(C2Nc3c(Cl)ccc(C(=O)O)c3C3C=CCC32)cc1 (configuration not stated),62.9% (active),–

SMILES,inhibition (at 20 µM),inhibition [1] [%]
COc1ccccc1CC(NC(C)=O)C(=O)NC1CCN(C(=O)Nc2cccc(F)c2)CC1 (configuration not stated),-1.2% (inactive),–
Nc1ccc2c(c1)C/C(=C/c1ccco1)C2=O,73.6% (active),–
O=c1/c(=C/c2ccc(O)c([N+](=O)[O-])c2)sc2nc3ccccc3n12,50.3% (active),–
Nc1nc2ccccc2[nH]1,-0.4% (inactive),–
O=C(Nc1cc(C(=O)N2CCCC2)ccc1N1CCCC1)c1ccccc1F,2.6% (inactive),–
Cc1ccc2[nH]cc(/C=C/c3cc[n+](C)cc3)c2c1,160% (inactive),–
Cc1ccc(Oc2cc([N+](=O)[O-])cc3c2C(=O)Nc2ccccc2O3)cc1,40.9% (inactive),–
Cc1ccc(C)c(NC(=O)CSc2nnc(C3CCCCC3)o2)c1,-1.1% (inactive),–
Cc1[nH]n(-c2ncc(-c3ccccc3)s2)c(=O)c1C(c1ccc(Br)cc1)C(C#N)C#N (configuration not stated),57.3% (inactive),40.9
CCOC(=O)C1CCN(C(=O)COc2ccc(S(=O)(=O)NC(C)C)cc2Cl)CC1,-0.9% (inactive),–
O=C1/C(=C/c2ccc(N3CCCC3)cc2)NC(=S)N1C1CC1,65.9% (active),83.2
Cc1cc(S(=O)(=O)N2CCN(c3ccccn3)CC2)c(C)cc1Cl,-0.6% (inactive),–
N#Cc1c(N2CCCCC2)nc(N2CCCCC2)c2c1CCN(Cc1ccccc1)C2,8.7% (inactive),–
CCOc1ccc2nc(NC(=O)CSc3ccc(Cl)cc3)sc2c1,-1.6% (inactive),–
O=C(O)CCn1cc(/C=C\C(=O)c2ccc(Cl)cc2)c(-c2cccc(Br)c2)n1,60.3% (active),–
CCC1(C)Cc2c(sc(NC(=S)NC(=O)c3ccccc3)c2C#N)CO1 (configuration not stated),-2.1% (inactive),–
CCn1cc(/C=C/c2cc[n+](C)cc2)c2ccccc21,182% (inactive),–
Cc1ccc(/C=C2/SC(=S)N(C3CCCCC3)C2=O)o1,32.1% (inactive),–
COC(=O)c1nnn(-c2ccccc2)c1N,-4.4% (inactive),–
CN1CCN(c2ccc(NC(=O)CSc3nnnn3-c3ccccc3F)cc2)CC1,-0.3% (inactive),–
